Screening data deposited in PubChem BioAssay by Broad Institute.
aSyn 5UTR act = Activators via SNCA 5'UTR binding, MLPCN. alpha-synuclein 5'UTR reporter, activators screen. AID 1814. 7.1% of 300,000 active. activity score, % (tested at 7.5 µM), hits read low; in the data active means activity score below about -60%
Starred values were filed as active, the others as inactive. A selection follows.

SMILES	aSyn 5UTR act
COc1cccc2oc3cc(C#Cc4ccccn4)ccc3c(=O)c12	-194*
CCCOC(=O)c1ccc(NC(=O)C2C3CCC(C3)C2C(=O)O)cc1 (stereo not given)	-85*
Cc1ccc(C(=O)c2c3ccccc3[n+]([O-])n2[C@@H](C)C(N)=O)cc1	-87*
CSc1ccc(-c2cc(=O)c3ccccc3o2)cc1	-328*
Cc1ccc(-c2csc(NC(=O)c3ccc(-c4ccccc4)cc3)n2)o1	-122*
COc1ccc2c(c1)c(/C=N/Nc1ccc(C(=O)O)cc1)c(C)n2C	-75*
COc1ccnc(CSC(N)=Nc2ccc(F)cc2)c1	-111*
S=C(N/N=C/c1ccc2ncccc2c1)Nc1ccccc1	108
CCc1ccc(/C=C/c2c([N+](=O)[O-])c(=O)n(C)c(=O)n2C)cc1	-62*
Cc1ccc(-n2nc(C)c3c(C)cc(=O)[nH]c32)cc1	-69*
COc1cccc(C2=CC(c3ccc(N(C)C)cc3)n3nnnc3N2)c1 (stereo not given)	-76*
O=C(COC(=O)CNC(=O)c1cccs1)Nc1ccccc1C(F)(F)F	-95*
CC(C)(C)C1(C)OC(=O)C(=Cc2ccc(OCC(=O)Nc3ccccc3)cc2)C(=O)O1 (stereo not given)	-84*
c1ccc(-c2noc(CN3CCOCC3)n2)cc1	-63*
CCN(C(=O)c1ccccc1F)c1nc(-c2ccc(OC)cc2)cs1	-199*
COc1ccc(NC(=O)c2scc(S(=O)(=O)C(C)C)c2N)cc1	-193*
O=C(NNC(=S)Nc1ccccc1Cl)c1ccccc1Br	-94*
O=C1NC(=S)N/C1=C/c1cccc2ccccc12	-129*
N/C(=N\OC(=O)c1ccc(F)cc1)c1ccc(Br)cc1	-143*
COCCSc1nnc(NC(=O)C(C)(C)C)s1	-90*
COc1ccc(N=C2S/C(=C\c3ccc(N4CCOCC4)o3)C(=O)N2CCc2c[nH]c3ccccc23)cc1	-113*
COc1cc(/C=N/Nc2ccc(C(=O)O)cc2)cc(OC)c1OC	-148*
COc1ccc2nc(SCc3cccc(C)c3)nc(C)c2c1	-106*
CCOC(=O)c1ccc(COc2ccc(C(C)C)cc2)o1	-129*
CCOC(=O)N1CCN(C(=O)c2ccc3nc(N4CCC(C)CC4)sc3c2)CC1	-124*
SMILES	aSyn 5UTR act
O=C(C[n+]1cc(-c2ccc(F)cc2)n2c1CCC2)N1c2ccccc2Sc2ccccc21	-181*
O=C(c1cc(-c2cccc(Cl)c2)on1)N1CCCC1	-182*
O=C(Nc1nc2c(s1)CN(Cc1ccccc1)CC2)c1c(F)cccc1F	-82*
COc1ccc(/C=N/Nc2nc(C(=O)O)cs2)cc1	-78*
CC(=O)Nc1nccc(-c2cc(-c3ccccc3)no2)n1	-180*
CCCn1c(C2CCCN2c2nc(-c3cccc(Br)c3)cs2)nc2ccccc21 (stereo not given)	-93*
Cc1c(OCc2ccccc2)cccc1OCc1ccccc1	-71*
C=CCn1c(=S)[nH]c2nc3c(cc2c1=O)CCCC3	-92*
COc1cccc(NC(=O)Nc2nc(SC)ns2)c1	-151*
O=S(=O)(Nc1cccc(-c2ccc(N3CCCCCC3)nn2)c1)c1ccc(C(F)(F)F)cc1	-88*
C#Cc1ccc([C@@H]2C=C(C(=O)N3CCN(Cc4ccccc4)CC3)O[C@H](OCCCCO)C2)cc1	99
Cn1c(=O)oc2cc(NC(=O)CCl)ccc21	-107*
Cc1cccc(NC(=O)c2sc3nc(-c4ccccc4)cn3c2C)n1	-124*
C/C(=N\NC(=O)c1ccc2c(c1)OCO2)c1ccc2c(c1)OCO2	-83*
Cc1ccc2nc(Cc3ccc(N)cc3)[nH]c2c1	-90*
Cc1nc(C(=O)NNC(=O)c2c(-c3c(Cl)cccc3Cl)noc2C)cs1	63
CCn1c(SCC(=O)Nc2ccc(-c3nc4ccc(C)cc4s3)cc2)nnc1-c1ccccc1	-175*
Cc1[nH]n(-c2cccc(Cl)c2)c(=O)c1C=NCc1ccco1	-134*
CC(=O)Nc1ccc(NC(=O)COc2ccc(Cl)cc2Cl)cc1	-117*
CCc1nnc(NC(=O)/C=C/c2ccco2)s1	-501*
ONC(=Nc1ccc(Cl)cc1)c1ccc(Cl)cc1	-100*
O=C(NN/C(=N/S(=O)(=O)c1ccc(Cl)cc1)c1ccccc1)c1cccc(Cl)c1	-124*
Cc1ccc(C(=O)NCCC(=O)N2CCOCC2)cc1	-101*
COC(=O)c1cnc(Oc2ccc(NC(=O)NC(=O)c3c(OC)cccc3OC)cc2)cc1C(F)(F)F	74
COc1cc(C)ccc1OCCOc1c(C)cccc1Cl	-108*
SMILES	aSyn 5UTR act
Cc1ccc(NC(=O)C2OCCc3ccccc32)cc1C (stereo not given)	-62*
COc1ccc(NC(=O)c2ccc3snnc3c2)cc1	-107*
O=C(CCl)Nc1cccc2ncccc12	-95*
CC(=O)Nc1ccc(S(=O)(=O)N2CCN=C2SCc2ccc(C)cc2)cc1	-72*
Nc1nc2ccccc2n1/N=C/c1ccc(Br)cc1	-139*
Cc1ccc2nc(NC(=O)Cn3cc4c(n3)CCCCC4)sc2c1	-108*
C[C@@H](CO)NC(=O)c1ccc2c3n(nc2c1)-c1ccc(Cl)cc1CO3	-192*
O=C(/C=C/c1ccc2c(c1)OCO2)N1CCCCC1	-132*
O=C(NC1CCCCCC1)C(=S)NC1CCCCC1	-98*
CC(=O)c1ccc(N2CCN(C(=O)c3ccc(Cn4c(=S)[nH]c5ccc(N6CCOCC6)cc5c4=O)cc3)CC2)cc1	-72*
COc1ccccc1NC(=O)COc1ccc2c(c1)OCO2	-76*
O=C(NC1CCCCC1)C(=S)NCc1ccccc1	-71*
CC(=O)Nc1cccc(-c2csc(Nc3ncccn3)n2)c1	-170*
O=C(COc1ccccc1[N+](=O)[O-])Nc1ccc(NC(=O)c2cc3ccccc3o2)cc1	-119*
COC(=O)c1sccc1NC(=O)COc1ccc(C)cc1	-144*
Cc1cc2nc(-c3ccc(SCC(=O)N4CCc5ccccc54)nc3)[nH]c2cc1C	-220*
O=C(Nc1cccc2nsnc12)c1ccc(-c2ccc(Br)cc2)o1	-157*
CCCCCCCCCCn1ccc(=N)cc1	106
Cn1c(CNc2nc3ccccc3n2C)nc2ccccc21	-81*
O=c1c2ccccc2sn1-c1ccccc1	-115*
COc1ccc2cnn(-c3ccc(C)cc3)c(=O)c2c1OC	-115*
CCc1sc(C(=O)Nc2nccs2)cc1C	-123*
Cc1ccc(-c2nc3ccccc3n3nnnc23)cc1	-249*
COc1ccc(Cn2c(/C=C/c3ccccc3)nc3ccccc32)cc1	-202*
COC(=O)c1sccc1NC(=O)/C=C/c1c(Cl)cccc1Cl	-139*
SMILES	aSyn 5UTR act
COc1ccc2c(C(=O)CN3CCSCC3)c[nH]c2c1	-63*
CCOC(=O)C1CCN(c2ncnc3c2cnn3-c2ccc(Cl)cc2)CC1	65
CC(/C=N/N1CCN(c2ccccn2)CC1)=C\c1ccccc1	-134*
O=C(Nc1ccc(Cl)c(Cl)c1)C1=Cc2ccccc2OC1	-202*
Cc1ccc(NC(=O)C(=O)c2ccc(C)cc2)cc1	-208*
Cc1cc(C)c(C#N)c(SCC(=O)c2cccs2)n1	-173*
S=C(Nc1ccc2nsnc2c1)N1CCCC1	-133*
COc1ccc2nc(Nc3ccccc3OC)sc2c1	-154*
